# Sampled rows, rich in hits. Any-hit rate of the full collection: about 19%.
# BCR signal inh: blocks chronic active B-cell receptor signaling; ABC-DLBCL IkBa-CBG/CBR reporter, luminescence ratio, 4 h; Potency, µM (series often up to 46.1 µM), for the others: at the highest dose activity change, negative = inhibition, hits mostly inhibitors; 340,000 tested, 0.05% active; active = well fitted inhibition curve with a large enough effect in the signal ratio, with a control signal flat, not every such curve was filed as active; inconclusive = small, poorly fitted or top-dose-only effect, or effect the other way, or a change in a side signal; the % refers to the signal ratio;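 also: potency is read from the fitted curve at half-maximal effect; plate controls were basal doxycycline-induced cells for no effect and cells given 10 µM MG132 for full effect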
#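 Cell line TMD8 (human ABC DLBCL), stably expressing tet-inducible CBG68-IkBa fusion and CBR; IMDM/0.5% FBS; cpd up to 46 uM; dox induction, 4 h, 37C/5% CO2; dual luminescence; green/red ratio; MG132 control.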
# SW480 rerep: inducers of DNA re-replication in SW480 colon cancer cells | SW480 DNA re-replication, Hoechst DNA content imaging, 48 h | Potency, µM (doses to about 46.1 µM), for inactives: at the highest dose re-replication activation, actives largely listed as activators | 340,000 tested, 1.8% active | AID 624297; also: potency is read from the fitted curve at half-maximal effect; % of control where 0% means no effect; nearly all actives have a fitted effect of over 55% in size
#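 DNA re-replication was detected as more nuclei of elevated Hoechst intensity after 48 hr exposure to compound (23 nL pinned per well of 250 cells).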
# MCF10A rerep: inducers of DNA re-replication in MCF 10A breast cells; 350,000 tested, 2.9% active; MCF 10A DNA re-replication, Hoechst nuclear intensity, 48 h; Potency, µM (titrated, usually from 46.1 µM), without a hit: at the highest dose activity, positive = re-replication, usual class: activators; also: potency is read from the fitted curve at half-maximal effect; % of control where 0% means no effect; nearly all actives have a fitted effect of over 50% in size
# TDP1 cell noCPT: qHTS for Inhibitors of human tyrosyl-DNA phosphodiesterase 1 (TDP1): qHTS in cells in absence of CPT | DT40 Tdp1-/- hTDP1 cells, no CPT, ATP luminescence, 48 h | Potency, µM (highest dose often 46.2 µM), without a hit: at the highest dose activity change, negative = growth inhibition, most hits filed as inhibitors | 420,000 tested, 15% active | AID 686978, 2013; also: potency is read from the fitted curve at half-maximal effect; % is scaled to controls: 0 for no effect and ±100 for the full control effect; nearly all actives have a fitted effect of over 55% in size
#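 Growth kinetics read by CellTiter-Glo luminescence after ≥48 hr at 37 °C. Cells: DT40 Tdp1-/- stably carrying human TDP1, 400 per well, compound exposure in the absence of CPT (DMSO vehicle).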
# TDP1 cell CPT: DT40-hTDP1 cell growth loss with CPT; Potency, µM (doses to about 46.2 µM), inactives show at the highest dose activity change, negative = growth inhibition, hits mostly inhibitors; 420,000 tested, 12% active; AID 686979; chicken DT40 Tdp1-/-;hTDP1 cells + 20 nM CPT, ATP luminescence, 48 h; also: potency is read from the fitted curve at half-maximal effect; % is scaled to controls: 0 for no effect and ±100 for the full control effect; nearly all actives have a fitted effect of over 55% in size
#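 Chicken DT40 Tdp1-/- cells stably complemented with human TDP1 were seeded at 400 cells/well in medium containing 20 nM camptothecin, exposed to pin-transferred compounds, and grown at 37 °C for at least 48 hr. Viability was read as ATP luminescence.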
# IL-1B inflam inh: inhibitors of inflammasome signaling (IL-1 beta secretion); THP-1 LPS/ATP IL-1B secretion, AlphaLISA, 16 h; active compounds read low; activity change, % at 57.5 µM; 360,000 tested, 4.7% active; AID 743279; in the data active = activity change below about -50%; inconclusive = mostly about -30% to -49%; also: % is scaled to controls: 0 for no effect and ±100 for the full control effect
#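 THP-1 cells pretreated 1 hr with compounds (up to 57.5 uM final), then stimulated with LPS (250 ng/mL final) plus ATP (1.25 mM final); secreted IL-1B measured by AlphaLISA after 16 hr, decreased signal indicating inhibition.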
# Active calls of the source: *; ? = inconclusive; . = not tested or not shown; [ ] = remark or other dose. Unless noted, calls follow the shape of the dose curve; as a rule, active = well fitted curve in the direction sought with a large enough effect; inconclusive = small, poorly fitted or top-dose-only effect, or another doubt; inactive = no such curve, though single readings can be large; an effect the other way counts as inactive or inconclusive.
SMILES,BCR signal inh,SW480 rerep,MCF10A rerep,TDP1 cell noCPT,TDP1 cell CPT,IL-1B inflam inh
CC1(C(=O)NCc2cccc(Cl)c2)Cc2c(-c3ccc4c(c3)OCO4)ccnc2O1 (configuration not stated),.,.,.,16µM*,26µM*,36
CN(C)S(=O)(=O)c1ccc(Cl)c(NC(=O)CSc2nc3c(cc2C#N)C(=O)CC(C)(C)C3)c1,1%,?,2.9µM*,?,?,-6
CCOc1ccc(N(C)S(=O)(=O)c2ccc(C)c(C(=O)N3CCN(Cc4ccc5c(c4)OCO5)CC3)c2)cc1,?,22%,?,?,?,-89*
O=C(CSC1=Nc2ccccc2C2=NC(CC(=O)NC3CCCCC3)C(=O)N12)Nc1ccc(F)cc1 (configuration not stated),1%,.,.,-94%,?,.
COc1ccc2nc3oc(C(=O)NC4CCN(Cc5ccccc5)CC4)cc3cc2c1,0%,-4%,-7%,18µM*,18µM*,-9
COc1ccc(CN2CCNC(=O)C2CC(=O)N(C)CCCN2CCOCC2)cc1C (configuration not stated),-1%,31%,-2%,18%,4%,-2
COc1ccc(Cn2nnnc2C(c2ccccn2)N2CCN(c3ccc(O)cc3)CC2)cc1 (configuration not stated),.,.,.,?,-27%,.
Cc1cc(SCC(=O)NCc2ccccc2Cl)nc(=O)[nH]1,-10%,.,.,-5%,10%,.
CCNC(=O)C1(C)CCCN(Cc2ccc(-c3ccccn3)cc2)C1 (configuration not stated),.,.,.,-28%,-29%,-2
OC(c1ccc(Cl)c(Cl)c1)c1ncc(-c2cccc(F)c2)[nH]1 (configuration not stated),.,.,.,?,?,-5
CSc1ccc(Cl)c(C(=O)N2CCOc3ccccc32)c1,-8%,?,-1%,16µM*,18µM*,49
CCCOc1ccc(C(=O)NC(=S)N2CCN(c3cc4c(cc3F)c(=O)c(C(=O)O)cn4CC)CC2)cc1,?,21%,-2%,15µM*,16µM*,18
O=S(=O)([N-]c1nc2ccccc2nc1-n1cc[n+](Cc2ccccc2)c1)c1ccccc1,?,?,6.5µM*,-14%,3%,.
COc1ccc(NS(=O)(=O)c2cc(N/C(=N\S(=O)(=O)c3ccccc3)c3ccc(F)cc3)ccc2Cl)cc1,0%,?,13µM*,?,?,-10
COc1ccccc1NS(=O)(=O)c1cc(NC(C)=O)ccc1N1CCCCC1,-5%,8%,14%,-6%,-19%,?
CC(C)(C)C(=O)c1c(N)[nH]c(C(=O)c2ccccc2)c1-c1c(F)cccc1F,.,.,.,21µM*,?,-26
C[C@@]12CCC3[C@@](CCC4[C@@]3(C)CCC[C@@]4(C)C(=O)NCc3ccccc3)(CC1=O)C2 (some centres not stated),?,4%,29%,18µM*,?,19
CC(=O)c1cccc(NC(=S)NCCc2ccc(Cl)cc2)c1,?,0%,14%,18µM*,?,-92*
COc1ccc2c(c1)C=C/C2=C\c1ccc(N(C)C)cc1,.,.,.,?,-70%,.
O=C(NC1CCCCC1)C(c1ccccn1)N(C(=O)Cc1cccs1)c1ccc(Cl)cc1 (configuration not stated),-3%,8%,-2%,?,29µM*,?
COc1ccc(C2Nc3ccccc3-n3c(-c4ccccc4)c4c(=O)n(C)c(=O)n(C)c4c32)cc1 (configuration not stated),.,.,.,?,16µM*,.
CC(=O)Nc1ccc(S(=O)(=O)NCCC(=O)N2CCC(Cc3ccccc3)CC2)cc1,?,0%,12%,?,?,-12
CC1CN(S(=O)(=O)c2cccc(C(=O)N=c3sccn3C)c2)CC(C)O1 (configuration not stated),3%,-91%,1%,?,18µM*,-2
COc1cc2c(cc1NC(=O)CN(C)Cc1nc3ccccc3c(=O)[nH]1)oc1ccccc12,1%,0%,11%,23µM*,18µM*,-5
Cc1onc(-c2ccccc2)c1C(=O)OCC(=O)N1CCCCC1,.,.,.,?,-24%,-5
SMILES,BCR signal inh,SW480 rerep,MCF10A rerep,TDP1 cell noCPT,TDP1 cell CPT,IL-1B inflam inh
COc1ccc(OC)c(CN2C(=O)c3ccccc3C2c2nnnn2Cc2ccccc2)c1 (configuration not stated),.,.,.,21µM*,?,-14
Cc1onc(-c2c(F)cccc2Cl)c1C(=O)Nc1cc2cc([N+](=O)[O-])ccc2oc1=O,.,.,.,2%,-17%,0
Cc1cccc2cc(CN(C(=O)c3ccc(N4CCCCC4)cc3)C3CC3)c(N3CCC(O)CC3)nc12,.,.,.,-24%,-1%[9.04 µM],.
COc1cc(C(=O)N2CCN(c3ccccn3)CC2)cc(OC)c1OC,?,-3%,-8%,-10%,-21%,55
c1ccc(CNc2ncnc3c2cnn3-c2ccccc2)cc1,6%,13µM*,9.2µM*,4.6µM*,5.8µM*,41
COc1ccc(CNc2ccnc(-c3ccccc3Cl)n2)c(OC)c1,.,.,.,23µM*,?,.
NS(=O)(=O)c1cccc(NC(=O)CCSc2ccccc2Cl)c1,?,101%,?,3%,-11%,0
CCOC(=O)N1CCN(C(=O)C[C@@H]2C[C@@]3(C(=O)OCC)CCC=C3N(Cc3ccc4c(c3)OCO4)C2=O)CC1,.,.,.,?,-28%,6
Cc1c(Cl)ccc2sc(N3CCN(C(=O)C4CC4)CC3)nc12,17%,.,.,5.8µM*,12µM*,.
NS(=O)(=O)c1ccc(CCNC(=O)c2ccc(NC3=NC4CS(=O)(=O)CC4S3)cc2)cc1 (configuration not stated),1%,-3%,0%,-1%,19%,2
Cc1ccc(/C=N/NC(=O)c2cccc3ccccc23)o1,?,10%,?,8.2µM*,13µM*,-3
CC(=O)N(Cc1ccc(F)cc1)C1=C(NCCc2ccccc2)C(=O)c2ccccc2C1=O,?,6.3µM*,?,1.8µM*,1.8µM*,-79*
O=[N+]([O-])c1cnc(Nc2ccc(Cl)cn2)c([N+](=O)[O-])c1,6%,?,2%,?,?,-55*
CC(C)(C)C(=O)O/N=C(\N)Cc1ccc(-c2csnn2)cc1,5%,17%,-1%,?,?,?
Cc1ccc(C(=O)NC(NC(=S)Nc2ccc(S(N)(=O)=O)cc2)C(Cl)(Cl)Cl)cc1 (configuration not stated),0%,2%,9%,?,?,-76*

# Source: PubChem BioAssay
